Measurements: PubChem BioAssay (NCI)
Compounds without any hit were thinned out: in the full panel of roughly 79,000, 15% have a hit. The source made the active and inactive calls. Rule as the data show it: active = growth inhibition above about 70%; inactive = the rest.

Legend:
[1] = NCI Yeast Anticancer Drug Screen. Data for the rad52 strain (AID 147);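 also: 0% = growth of vehicle-treated control cultures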; conditions: S. cerevisiae rad52 mutant growth inhibition, active compounds read high
Method in brief: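 Genetically altered yeast (DNA damage repair defect) treated with compound; inhibition calculated relative to vehicle.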

[2] = NCI Yeast Anticancer Drug Screen. Data for the wt1 strain (AID 149);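 also: 0% = growth of vehicle-treated wt1 cultures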; conditions: S. cerevisiae wt1 strain (SPY 50644) growth inhibition, active compounds read high
Method in brief: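 Vehicle-normalised growth inhibition; strain wt1; compound exposure.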

[3] = NCI Yeast Anticancer Drug Screen. Data for the rad50EPP+ strain (AID 151);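 also: 0% = growth of vehicle-treated control cultures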; conditions: S. cerevisiae rad50 mutant strain, active compounds read high
Method in brief: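 Strain rad50EPP+; compound exposure; % growth inhibition vs vehicle.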

[4] = NCI Yeast Anticancer Drug Screen. Data for the mgt1 strain (AID 153); conditions: S. cerevisiae mgt1 mutant growth inhibition, active compounds read high
Method in brief: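 Read-out: yeast growth inhibition vs vehicle control. Strain mgt1, drawn from a panel altered in DNA damage repair or cell cycle control.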

[5] = NCI Yeast Anticancer Drug Screen. Data for the rad50 strain (AID 155);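 also: 0% = growth of vehicle-only cultures of the same strain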; conditions: S. cerevisiae rad50 strain growth inhibition, active compounds read high
Method in brief: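 A DNA repair-deficient yeast mutant serves as the test organism; compound-induced growth inhibition is calculated against vehicle-treated cells.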

[6] = NCI Yeast Anticancer Drug Screen. Data for the mec2-1 strain (AID 157); conditions: S. cerevisiae mec2-1 strain, active compounds read high
Method in brief: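 Cells of the genetically defined mec2-1 yeast strain are incubated with test compound. Inhibition of growth is calculated against vehicle-treated controls.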

[7] = NCI Yeast Anticancer Drug Screen. Data for the rad14 strain (AID 159);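 also: 0% = growth of vehicle-treated control cultures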; conditions: S. cerevisiae rad14 strain growth inhibition, active compounds read high
Method in brief: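 Vehicle-treated cultures served as the baseline for growth inhibition of a DNA repair-mutant yeast strain exposed to each compound.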

[8] = NCI Yeast Anticancer Drug Screen. Data for the sgs1 mgt1 strain (AID 161);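 also: 0% = growth of cultures given vehicle only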; conditions: S. cerevisiae sgs1 mgt1 strain, active compounds read high
Method in brief: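 Genetically altered yeast, compound exposure, growth inhibition relative to vehicle.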

[9] = NCI Yeast Anticancer Drug Screen. Data for the CLN2oe strain (AID 163);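 also: 0% = growth of vehicle-only control cultures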; conditions: S. cerevisiae CLN2oe strain, active compounds read high
Method in brief: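 Strain altered in cell-cycle control, incubated with compound; growth compared to solvent-treated controls.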

[10] = NCI Yeast Anticancer Drug Screen. Data for the cln2 rad14 strain (AID 165);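 also: 0% = growth equal to vehicle treated cultures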; conditions: S. cerevisiae cln2 rad14 strain, active compounds read high
Method in brief: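 The screen exposed genetically defined yeast (cln2 rad14) to test compounds and scored growth inhibition relative to vehicle-treated controls.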

[11] = NCI Yeast Anticancer Drug Screen. Data for the bub3 strain (AID 167); conditions: S. cerevisiae bub3 mutant strain, active compounds read high
Method in brief: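 Inhibition values come from growth of compound-treated mutant yeast normalised to vehicle-treated controls.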

[12] = NCI Yeast Anticancer Drug Screen. Data for the wt2 strain (AID 169);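 also: 0% = growth of vehicle-treated yeast cultures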; conditions: S. cerevisiae wt2 strain growth inhibition, active compounds read high
Method in brief: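 Steps: yeast strain treated with compound; growth recorded; inhibition calculated relative to cultures given vehicle alone.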

[13] = NCI Yeast Anticancer Drug Screen. Data for the mlh1 strain (AID 171);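 also: 0% = growth of vehicle-treated control cultures of the same strain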; conditions: S. cerevisiae mlh1 strain growth inhibition, active compounds read high
Method in brief: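 Yeast screen: mutant strain plus compound, growth scored against vehicle control wells.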

[14] = NCI Yeast Anticancer Drug Screen. Data for the sgs1 strain (AID 173);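 also: 0% = growth of vehicle-only control cultures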; conditions: S. cerevisiae sgs1 mutant, active compounds read high
Method in brief: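 Inhibition of yeast growth served as the measure. The mutant strain was treated with each compound, and growth was normalised to cultures receiving vehicle alone.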

[15] = NCI Yeast Anticancer Drug Screen. Data for the mlh1 rad18 strain (AID 175); conditions: S. cerevisiae mlh1 rad18 strain growth inhibition, active compounds read high
Method in brief: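 Compound-treated yeast growth, normalised to vehicle controls. Strain bears defined DNA repair mutations.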

[16] = NCI Yeast Anticancer Drug Screen. Data for the rad18 strain (AID 177); conditions: S. cerevisiae rad18 mutant growth inhibition, active compounds read high
Method in brief: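 Inhibition values reflect reduced yeast growth compared with vehicle-treated controls, using a strain engineered with a DNA damage repair defect.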

[17] = at 5.0 µM (retest, dose inferred, filed as 0.5)
[18] = at 50.0 µM (retest, dose inferred, filed as 5.0)

Measured: growth inhibition

CCC(=O)Nc1ccc(N=NN(C)C)cc1
active: [1]; at 33.0 µM 87% | [1]; at 100.0 µM 99% | [2]; at 100.0 µM 99% | [3]; at 100.0 µM 99% | [5]; at 50.0 µM 90.7% | [5]; at 100.0 µM 98% | [6]; [18] 95% | [6]; at 50.0 µM 75.2% | [6]; at 100.0 µM 99% | [7]; at 100.0 µM 99% | [9]; at 100.0 µM 97% | [11]; at 100.0 µM 90% | [12]; at 33.0 µM 73% | [12]; at 100.0 µM 100% | [13]; at 100.0 µM 99% | [14]; at 100.0 µM 99% | [16]; at 100.0 µM 99%
inactive: [1]; at 1.2 µM -9% | [1]; at 3.7 µM -12% | [1]; at 11.0 µM -13% | [2]; at 1.2 µM -1% | [2]; at 3.7 µM 2% | [2]; at 11.0 µM 3% | [2]; at 33.0 µM 47% | [3]; at 1.2 µM -10% | [3]; at 3.7 µM -30% | [3]; at 11.0 µM -21% | [3]; at 33.0 µM 65% | [4]; at 1.2 µM -2% | [4]; at 3.7 µM -9% | [4]; at 11.0 µM -5% | [4]; at 33.0 µM -9% | [4]; at 100.0 µM 45% | [5]; at 1.2 µM -61% | [5]; at 3.7 µM -23% | [5]; [17] -146% | [5]; at 11.0 µM -20% | [5]; at 33.0 µM 24% | [5]; [18] 45% | [6]; at 1.2 µM -5% | [6]; at 3.7 µM -5% | [6]; [17] -49% | [6]; at 11.0 µM -5% | [6]; at 33.0 µM 17% | [7]; at 1.2 µM -3% | [7]; at 3.7 µM -7% | [7]; at 11.0 µM -1% | [7]; at 33.0 µM 23% | [8]; [17] -65% | [8]; [18] 37% | [8]; at 50.0 µM 69.9% | [9]; at 1.2 µM -11% | [9]; at 3.7 µM -9% | [9]; at 11.0 µM -11% | [9]; at 33.0 µM 21% | [10]; [17] -56% | [10]; [18] 55% | [10]; at 50.0 µM 48.2% | [11]; at 1.2 µM -9% | [11]; at 3.7 µM -8% | [11]; [17] -70% | [11]; at 11.0 µM -13% | [11]; at 33.0 µM -11% | [11]; [18] 34% | [11]; at 50.0 µM 0.3% | [12]; at 1.2 µM 0% | [12]; at 3.7 µM 2% | [12]; at 11.0 µM 6% | [13]; at 1.2 µM -13% | [13]; at 3.7 µM -10% | [13]; at 11.0 µM -10% | [13]; at 33.0 µM 19% | [14]; at 1.2 µM -13% | [14]; at 3.7 µM -8% | [14]; at 11.0 µM 2% | [14]; at 33.0 µM 46% | [15]; [17] -150% | [15]; [18] 9% | [15]; at 50.0 µM 50.2% | [16]; at 1.2 µM -8% | [16]; at 3.7 µM -10% | [16]; at 11.0 µM -9% | [16]; at 33.0 µM 69%

O=P(C(=S)Nc1c(Cl)cccc1Cl)(c1ccccc1)c1ccccc1
active: [1]; at 100.0 µM 97% | [2]; at 100.0 µM 96% | [4]; at 100.0 µM 95% | [5]; [17] 73% | [5]; [18] 99% | [5]; at 50.0 µM 87.7% | [5]; at 100.0 µM 95% | [6]; [17] 71% | [6]; [18] 99% | [6]; at 50.0 µM 91% | [6]; at 100.0 µM 94% | [7]; at 100.0 µM 94% | [8]; [18] 95% | [8]; at 50.0 µM 88.3% | [9]; at 100.0 µM 95% | [10]; [18] 96% | [10]; at 50.0 µM 89.9% | [11]; [18] 75% | [11]; at 50.0 µM 89% | [11]; at 100.0 µM 97% | [12]; at 100.0 µM 96% | [13]; at 100.0 µM 95% | [14]; at 100.0 µM 95% | [15]; [18] 98% | [15]; at 50.0 µM 87.2% | [16]; at 100.0 µM 96%
inactive: [1]; at 1.2 µM 21% | [1]; at 3.7 µM 24% | [1]; at 11.0 µM 22% | [1]; at 33.0 µM 24% | [2]; at 1.2 µM 31% | [2]; at 3.7 µM 25% | [2]; at 11.0 µM 18% | [2]; at 33.0 µM 24% | [3]; at 1.2 µM 6% | [3]; at 3.7 µM 8% | [3]; at 11.0 µM 24% | [3]; at 33.0 µM 19% | [3]; at 100.0 µM 31% | [4]; at 1.2 µM 11% | [4]; at 3.7 µM -16% | [4]; at 11.0 µM -11% | [4]; at 33.0 µM -1% | [5]; at 1.2 µM 20% | [5]; at 3.7 µM 8% | [5]; at 11.0 µM 14% | [5]; at 33.0 µM 1% | [6]; at 1.2 µM 5% | [6]; at 3.7 µM 9% | [6]; at 11.0 µM 14% | [6]; at 33.0 µM 7% | [7]; at 1.2 µM -13% | [7]; at 3.7 µM -14% | [7]; at 11.0 µM -16% | [7]; at 33.0 µM -18% | [8]; [17] -6% | [9]; at 1.2 µM 8% | [9]; at 3.7 µM 21% | [9]; at 11.0 µM 15% | [9]; at 33.0 µM 16% | [10]; [17] 41% | [11]; at 1.2 µM 0% | [11]; at 3.7 µM 4% | [11]; [17] 21% | [11]; at 11.0 µM 14% | [11]; at 33.0 µM 11% | [12]; at 1.2 µM 21% | [12]; at 3.7 µM 8% | [12]; at 11.0 µM 15% | [12]; at 33.0 µM 35% | [13]; at 1.2 µM 10% | [13]; at 3.7 µM 10% | [13]; at 11.0 µM 0% | [13]; at 33.0 µM 6% | [14]; at 1.2 µM 25% | [14]; at 3.7 µM 13% | [14]; at 11.0 µM 3% | [14]; at 33.0 µM 18% | [15]; [17] 60% | [16]; at 1.2 µM -12% | [16]; at 3.7 µM -20% | [16]; at 11.0 µM -22% | [16]; at 33.0 µM -12%
